# The panel holds about 83,000 compounds, 20% with a hit somewhere; the sample as a whole holds those more often.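 48-hour exposure, single concentration, 96-well plates; percent growth endpoint where 0 means no net growth. Active: below 10.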 Activity calls are given as the source filed them.
# Tested on: MDA-MB-468 breast
# Test: NCI-60 one-dose screen, 48 h (100 = growth as untreated, 0 = no growth, -100 = all killed)
# Conditions: 10 µM unless noted
row,SMILES,growth
1,C#CCOc1ccc(/C=N/Nc2nc(-c3ccc(OC)cc3)cs2)cc1,45.3% (inactive)
2,Cc1ccc(S(=O)(=O)N(CC[C@@H]2C[C@H]2c2cc3ccccc3o2)C(=O)NC2CCCCC2)cc1,95.3% (inactive)
3,COc1cccc2c1CN(C(=O)c1ccc(O)c(C(=O)N3Cc4ccc(OCCC[P+](c5ccccc5)(c5ccccc5)c5ccccc5)cc4C3)c1)C2,-2.86% (active)
4,Fc1ccc(Nc2nc(NCCNc3ccnc4cc(Cl)ccc34)nc(N3CCOCC3)n2)cc1,16.7% (inactive)
5,OC(c1ccccn1)C(O)c1ccccn1 (stereo not given),113% (inactive)
6,CC1(C)CC[C@]2(C(=O)O)CC[C@]3(C)[C@H](CC[C@@H]4[C@@]5(C)CCC(=O)C(C)(C)[C@@H]5CC[C@]43C)[C@H]2[C@H]1OC(=O)C(F)(F)F,-71% [100 µM] (active)
7,CN(Cc1ccccc1)c1nc(Cl)c(C2CC(c3ccc(Cl)cc3)=NN2c2cc(Cl)cc(Cl)c2)s1 (stereo not given),101% (inactive)
8,CC(CN)[C@@H]1CC[C@]2(CO)CC[C@]3(C)[C@H](CC[C@@H]4[C@@]5(C)CCC(NCCO)C(C)(C)[C@@H]5CC[C@]43C)[C@@H]12 (stereo not given in full),11.8% (inactive)
9,C/C(Cc1ccc(Cl)cc1)=C(/c1ccccc1)c1ccc(OCCN)cc1,97.2% (inactive)
10,Cc1cccc(NC(=O)c2sc3nc4c(cc3c2N)CCC4)c1C,10.6% (inactive)
11,CCOC(=O)C#Cc1c(C(=O)OCC)nnn1Cc1ccc([N+](=O)[O-])cc1,-19.6% (active)
12,COc1cc(-c2nc(-c3nnc(-c4cccnc4)o3)c3ccccn23)cc(OC)c1OC,104% (inactive)
13,O=C1Nc2c(ccc(Cl)c2Cl)/C1=C/c1ccc(F)cc1,51.9% (inactive)
14,Cc1ccc(-c2nc(N3CCN(C(=O)c4ccc(OC(F)(F)F)cc4)CC3)c3ccccc3n2)cc1,93.8% (inactive)
15,CCNc1ncnc2n[nH]nc12,97.2% (inactive)
16,Cc1nc2ccc(-n3ncc(C(=O)c4cc5ccccc5[nH]4)c3N)cc2[nH]1,68.2% (inactive)
17,CC(=O)N1N=C(c2ccc(Nc3ccnc4cc(Cl)ccc34)cc2)CC1c1ccc(Cl)cc1 (stereo not given),24.3% (inactive)
18,Cc1cccc(/C=C/C(=O)Nc2ncc(Cc3cccc(C)c3)s2)c1,-15.3% (active)
19,O=C(Cn1c[n+](CC(=O)c2ccc([N+](=O)[O-])cc2)c2ccccc21)Nc1cccc2cccnc12,9.02% (active)
20,CCOC(=O)/C(O)=C(\C=N\C(=S)Nc1ccc(Cl)c(Cl)c1)C(=O)OCC,102% (inactive)

row,SMILES,growth
1,COc1cccc(-c2nc3sccn3c2-c2ccnc(NCCNC(=O)Nc3cccc(C(F)(F)F)c3)n2)c1,39.6% (inactive)
2,CCN1C(=O)N(CC)C2Nn3c(s/c(=C\c4cccc([N+](=O)[O-])c4)c3=O)=NC21 (stereo not given),28.8% (inactive)
3,O=NN(Cc1cccnc1)C(=O)NC1CCCCC1,104% (inactive)
4,CCOc1ccc2nc(NC(=O)c3ccc(C(F)(F)F)cc3)sc2c1,111% (inactive)
5,C=C1C(=O)O[C@H]2[C@H]1CC/C(COC(=O)NCC(=O)Nc1ccc(OC)c(C(N)=O)c1O)=C\CC[C@@]1(C)O[C@@H]21,8.85% (active)
6,C=CCOc1c(Br)cc(Br)cc1Br,96.8% (inactive)
7,CN1CCN(Cc2ccc(NC(=O)c3cncc(C#Cc4cnn5ccccc45)c3)cc2C(F)(F)F)CC1,-36.1% (active)
8,CC[N+](CC)=c1ccc2nc3c(cc(NCc4ccccc4)c4ccccc43)oc-2c1,-88.7% (active)
9,CCC(=O)Oc1c(C)cc(O)c2ccccc12,5.03% (active)
10,COc1ccc(/C=C2/CN(C(=O)c3ccccc3F)C/C(=C\c3ccc(OC)cc3)C2=O)cc1,1.01% (active)
11,Cn1c2ccccc2c2c3[nH][nH]c(=O)c3c3c4ccccc4[nH]c3c21,49.5% (inactive)
12,Cc1ccc(/C=C2/C(=O)Nc3cc(Cl)c(-c4csc(N)n4)cc32)cc1,15.2% (inactive)
13,C/C(=C(\c1ccc(O)cc1)c1ccc(OCCN2CCCCCC2)cc1)c1ccc(Cl)cc1,-88% (active)
14,CCN1CCN(c2nc3ccccc3c3c(=O)c4ccccc4sc23)CC1,35.5% (inactive)
15,C/C(=N\NC(N)=S)C(C)(C)O,26.2% (inactive)
16,O=C(Nc1ncc(Cc2cccc(C(F)(F)F)c2)s1)c1ccc(-n2cnnn2)cc1,16.7% (inactive)
17,CCCN(CCC)CN(CCC)CCC,106% (inactive)
18,CCCCCCCCC/C(=N\NC(=O)c1ccncc1)c1ccc(O)c(O)c1O,18.5% (inactive)
19,COc1ccc(-c2nc3ccc(-c4nnc(SCC(=O)Nc5ccc(C(=O)/C=C/c6ccc(Cl)cc6)cc5)o4)cc3[nH]2)cc1,98.1% (inactive)
20,COc1ccccc1Cn1cc2c(c1-c1ccccc1)CCc1cnoc1-2,10.9% (inactive)
